In the library only some 2.6% were active in any assay of this set; here they are far more common.
p53ts 39C kill – p53ts cell cytotoxicity, nonpermissive temperature; H1299-p53A138V viability at 39C, ATP luminescence, 24 h; hit rate 1.5% among 130,000; Potency, µM (series often up to 46.1 µM), actives largely listed as cytotoxic; also: nearly all actives have a fitted effect of over 55% in size
p53ts 32C tox – kills p53ts cells at the permissive temperature; AID 924; H1299-p53A138V at 32C, ATP luminescence viability, 24 h; Potency, µM (titrated, usually from 46.1 µM), hits mostly cytotoxic; hit rate 0.93% among 130,000; also: nearly all actives have a fitted effect of over 55% in size
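Viability by ATPlite luminescence after 24 h compound treatment (up to 46 uM) at the permissive 32C. Cells are H1299 carrying p53 A138V. Scale runs from DMSO basal to 100 uM tamoxifen as full kill; AC50 from Hill fits.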
Luciferase inh – blocks Photinus pyralis firefly luciferase activity. Potency, µM (series often up to 57.1 µM), actives largely listed as inhibitors. hit rate 2.2% among 72,000. AID 411. P08659. purified firefly luciferase, luminescence, 8 min; also: nearly all actives have a fitted effect of over 40% in size
Target sequence (P08659 whole entry, looked up): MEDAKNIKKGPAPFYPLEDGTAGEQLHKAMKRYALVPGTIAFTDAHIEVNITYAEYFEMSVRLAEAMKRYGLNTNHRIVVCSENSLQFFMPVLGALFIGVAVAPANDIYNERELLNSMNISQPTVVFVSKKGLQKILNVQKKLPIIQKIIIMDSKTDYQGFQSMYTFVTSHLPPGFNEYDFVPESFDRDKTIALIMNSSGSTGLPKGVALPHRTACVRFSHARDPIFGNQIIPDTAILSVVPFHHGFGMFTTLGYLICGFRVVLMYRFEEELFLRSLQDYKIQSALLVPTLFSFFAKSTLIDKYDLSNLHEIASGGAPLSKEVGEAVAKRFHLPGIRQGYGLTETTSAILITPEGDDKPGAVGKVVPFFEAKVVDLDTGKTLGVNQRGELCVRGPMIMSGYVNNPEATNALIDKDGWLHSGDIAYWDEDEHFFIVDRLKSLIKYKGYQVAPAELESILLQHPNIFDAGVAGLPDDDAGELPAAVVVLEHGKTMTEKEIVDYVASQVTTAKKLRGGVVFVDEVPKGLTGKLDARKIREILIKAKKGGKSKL
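Firefly luciferase (PKLight detection mix) with 10 uM ATP in pH 7.2 imidazole buffer (KCl, MgCl2, Tween 20, BSA). Compounds tested across a concentration series (qHTS). Luminescence read after 8 min at ambient temperature.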
Numbers stand for hits; ! = a repeat was not active; [ ] = remark or other dose. Calls follow the shape of the dose curve; as a rule, active = well fitted curve in the direction sought with a large enough effect; inconclusive = small, poorly fitted or top-dose-only effect, or another doubt; inactive = no such curve, though single readings can be large; an effect the other way counts as inactive or inconclusive.

What do the screens show for `COC(=O)COc1ccc2oc(-c3ccc(OC)cc3)cc(=O)c2c1`?
p53ts 39C kill: inactive; p53ts 32C tox: inactive

What do the screens show for `Cc1ccc2nc(-c3ccc(N4CCOCC4)cc3)c(Nc3ccccc3C)n2c1`?
p53ts 39C kill: inconclusive; p53ts 32C tox: 13µM

What do the screens show for `COc1ccc2oc(=N)c(C(=O)Nc3ccccc3)cc2c1`?
p53ts 39C kill: inconclusive; p53ts 32C tox: inactive; Luciferase inh: 32µM

What do the screens show for `CCc1ccc(NC(=O)CC2C(=O)N(c3cccc(OC)c3)C(=O)N2Cc2ccc(F)cc2)cc1` (centres undefined)?
p53ts 39C kill: inactive; p53ts 32C tox: inactive

What do the screens show for `COc1ccc2noc3c2c1C(=O)c1ccccc1-3`?
p53ts 39C kill: inactive; p53ts 32C tox: 13µM; Luciferase inh: inactive

Results for CC(C)(C)c1ccc(C(=O)NNc2ncnc3c2cnn3-c2ccc(Cl)cc2)cc1 ?
p53ts 39C kill: inactive; p53ts 32C tox: inactive

What do the screens show for `Cn1c(=O)c2c(-c3ccccc3Cl)n(Cc3ccc(Cl)cc3)cc2n(C)c1=O`?
p53ts 39C kill: inactive; p53ts 32C tox: inactive

What do the screens show for `CCCCn1c(=O)n(-c2cc(OC)ccc2OC)c(=O)c2c3c(sc21)CN(C(C)=O)CC3`?
p53ts 39C kill: inactive; p53ts 32C tox: inactive

What do the screens show for `Cc1ccc(O)c(NC(=O)c2cccc(NC(=O)c3ccco3)c2)c1`?
p53ts 39C kill: inactive; p53ts 32C tox: inactive; Luciferase inh: inactive

What do the screens show for `Cc1ccc2nc(-c3cccs3)c(Nc3c(C)cccc3C)n2c1`?
p53ts 39C kill: inactive; p53ts 32C tox: inactive

What do the screens show for `Cc1csc(SCc2nnc(-c3ccccc3Br)o2)n1`?
p53ts 39C kill: inactive; p53ts 32C tox: inactive; Luciferase inh: 20µM

What do the screens show for `COC(=O)c1sccc1NC(=O)c1cc2c(s1)CCCC2`?
p53ts 39C kill: inconclusive; p53ts 32C tox: inactive; Luciferase inh: 20µM

What do the screens show for `CC(=O)c1cccc(N2C(=O)CN(S(C)(=O)=O)CC2(C)C(=O)NC2CCCC2)c1` (centres undefined)?
p53ts 32C tox: inactive

How did COc1cc(-c2ccc(N=Nc3ccc4c(S(=O)(=O)O)cc(S(=O)(=O)O)c(N)c4c3O)c(OC)c2)ccc1N=Nc1ccc2c(S(=O)(=O)O)cc(S(=O)(=O)O)c(N)c2c1O do in these assays?
p53ts 39C kill: 10µM!; p53ts 32C tox: inconclusive; Luciferase inh: inactive

Results for CC(C)(C)n1ncc2c(=O)n(CC(=O)NCc3ccc(F)cc3)cnc21 ?
p53ts 39C kill: inconclusive; p53ts 32C tox: inconclusive; Luciferase inh: 20µM

Results for COc1cccc(CNC(=O)c2ccc(-c3nc(CS(=O)(=O)c4ccccc4)c(C)o3)cc2)c1 ?
p53ts 39C kill: inactive; p53ts 32C tox: inactive

What do the screens show for `Cc1nn(C)c2c1c(C(F)(F)F)cc(=O)n2C(C)C(=O)NCc1ccccc1` (centres undefined)?
p53ts 39C kill: inactive; p53ts 32C tox: inactive

How did CCOC(=O)c1c(C)n(-c2ccccc2)c2ccc(OC(=O)c3cccc(OC)c3OC)cc12 do in these assays?
p53ts 39C kill: inactive; p53ts 32C tox: inactive

How did Nc1nc(-c2ccc3c(c2)OCCO3)cs1 do in these assays?
p53ts 39C kill: inconclusive; p53ts 32C tox: inconclusive; Luciferase inh: 25µM

How did Cn1c(CCNC(=O)c2ccco2)nc2cc(NC(=O)c3ccco3)ccc21 do in these assays?
p53ts 39C kill: inconclusive; p53ts 32C tox: inconclusive; Luciferase inh: inactive

What do the screens show for `COc1ccccc1NC(=O)CSc1cn(CC(=O)N2CCCC2)c2ccccc12`?
p53ts 39C kill: inactive; p53ts 32C tox: inactive

What do the screens show for `CCc1ccccc1NC(=O)Nc1cc(C(=O)NCc2cccc(F)c2)ccc1N1CCCC1`?
p53ts 39C kill: inactive; p53ts 32C tox: inactive

Results for CCOc1ccccc1CNC(=O)C(CC)n1nc(C)c2c(C)n(-c3ccccc3)nc2c1=O (centres undefined) ?
p53ts 39C kill: inactive; p53ts 32C tox: inactive

How did Cc1cccc(CNc2ncncc2-c2ccccc2C(F)(F)F)c1 do in these assays?
p53ts 39C kill: inactive; p53ts 32C tox: inactive; Luciferase inh: inactive[2.29 µM]

Results for CCOc1ccc2oc(=O)cc(CN3CCN(c4ccccc4OC)CC3)c2c1 ?
p53ts 39C kill: inactive; p53ts 32C tox: inactive

Results for COc1ccc(C(=O)Nc2ccc3nc(N4CCC(C)CC4)cc(C)c3c2)cc1 ?
p53ts 39C kill: inconclusive; p53ts 32C tox: inactive

How did O=C(NC1CCCCC1)c1ccc(CSc2nc3ccncc3n2Cc2cccc(F)c2)cc1 do in these assays?
p53ts 39C kill: inactive; p53ts 32C tox: inactive

What do the screens show for `CCn1c(CNC(=O)c2ccc(OC)cc2)nnc1SCC(=O)Nc1cc(C)ccc1C`?
p53ts 39C kill: inactive; p53ts 32C tox: inactive

What do the screens show for `O=C(Nc1nnc(CCN2CCCCC2)s1)C1CCCCC1`?
p53ts 39C kill: inactive; p53ts 32C tox: inactive; Luciferase inh: inactive

How did Cc1cc(C)cc(Nc2cc(C(=O)NCCCN(Cc3ccccc3)C(C)C)c3ccccc3n2)c1 do in these assays?
p53ts 39C kill: 16µM; p53ts 32C tox: inactive
